According to PubChem BioAssay AID588847 (Broad Institute, 2011):
Results with a measured potency or affinity are listed apart. Calls of active or inactive are those of the source.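 The calls were made as follows: active = compounds lowering luciferase light with a fitted half-maximal dose at most twice the top tested dose; inconclusive = flat fit inhibiting 30 to 70%, or unreliable fit; inactive = the rest.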

The compounds below were run against Luciferin 4-monooxygenase (Photuris pensylvanica) (UniProt Q27757) (assay: firefly luciferase enzyme inhibitors, dose response, counter-screen for HSF-1 reporter inhibitor project, biochemical, Cell Titer Glo, luminescence, cherry-picks (AID 588847)). Conditions: ATP; series mostly up to 26 µM.
Luciferin 4-monooxygenase (Photuris pensylvanica), sequence (Q27757 whole entry, looked up): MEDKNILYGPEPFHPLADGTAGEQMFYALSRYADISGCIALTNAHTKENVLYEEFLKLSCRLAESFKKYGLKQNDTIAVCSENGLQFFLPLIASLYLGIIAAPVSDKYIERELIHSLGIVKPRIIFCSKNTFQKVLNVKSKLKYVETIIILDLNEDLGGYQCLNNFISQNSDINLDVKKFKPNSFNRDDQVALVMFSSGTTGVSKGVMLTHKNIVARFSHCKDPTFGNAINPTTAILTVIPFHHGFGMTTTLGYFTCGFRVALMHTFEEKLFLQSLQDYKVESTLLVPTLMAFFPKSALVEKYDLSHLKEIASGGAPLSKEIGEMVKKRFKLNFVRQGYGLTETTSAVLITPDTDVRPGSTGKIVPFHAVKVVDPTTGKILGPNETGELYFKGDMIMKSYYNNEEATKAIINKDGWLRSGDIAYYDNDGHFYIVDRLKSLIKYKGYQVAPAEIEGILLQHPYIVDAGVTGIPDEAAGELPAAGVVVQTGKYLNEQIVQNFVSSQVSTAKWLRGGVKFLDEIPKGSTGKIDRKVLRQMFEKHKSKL
With `Cc1ccc(C(=O)Nc2sc(C)c(-c3ccccc3)c2C(N)=O)cc1[N+](=O)[O-]` the outcome was “inactive”. For `COC(=O)c1ccccc1NC(=O)c1ccc(-c2ccc(Br)cc2)o1`, the outcome was “inactive”. For `O=[N+]([O-])c1nn(-c2ccc3c(c2)OCCO3)n(O)c1=Nc1ccccc1`, the outcome was “inactive”. For `Cc1nc(SCC(=O)Nc2nc3ccccc3s2)c(C#N)c(C)c1C`, the outcome was “inactive”. In the case of `CC(=O)[C@@]1(O)C(C)CC2C3C=C(C)C4=Cc5c(cnn5-c5ccccc5)C[C@]4(C)C3C(O)C[C@@]21C` (stereo partly drawn), the outcome is reported as “inactive”. With `CC(=O)OCC(=O)[C@@]12OC(C)(C)O[C@@H]1CC1C3C[C@H](F)C4=CC(=O)C=CC4(C)[C@@]3(F)C(O)CC12C` (stereo partly drawn) the outcome was “inactive”. With `O=C(Nc1ccc(F)cc1F)c1cc2nc3c(c(C(F)(F)F)n2n1)CCCC3` the outcome was “inactive”. With `COc1cc([C@@H]2c3cc4c(cc3[C@H](O)[C@H]3COC(=O)[C@H]23)OCO4)cc(OC)c1OC` the outcome was “inactive”.
